According to PubChem BioAssay:
Values joined by “and” are separate entries in the source; they are usually repeats but may differ in a detail not shown here. Equal values may be shown once. Active and inactive are the calls of the source. Unless noted, the rule behind the calls is not given here.

Key:
[1] = system: Wnt5a (protein binding on small-molecule microarray); test: Wnt5a binders on small-molecule microarray, primary screen, biophysical, 635/667 nm fluorescence (AID 1142); conditions: 635 nm fluorescence, higher = more signal;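 note: fluorescence read at 667 nm with signal to noise per printed feature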
[2] = cell viability in Huh7 cells, primary screen, cytotoxicity control for HCV replication inhibitor project, CellTiter-Glo luminescence, basal, 48 h (AID 1143); conditions: Huh7 HCV replicon, higher = more signal, called active from +8 up or from −8 down;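 note: Huh7 hepatoma cells carrying a hepatitis C replication reporter with no stimulus; test concentration not given here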
[3] = P. aeruginosa biofilm formation inhibitors, primary screen, PAO1 strain, BacTiter-Glo luminescence, LB-PBS (AID 1144); conditions: 12 h, higher = more signal
[4] = CREB reporter modulators without forskolin, primary screen, cell-based, PC12, CRE-LacZ reporter, unstimulated (AID 1145); conditions: no forskolin, luminescence, 4.5 h, higher = more signal, called active from +8 up or from −8 down
[5] = CREB reporter modulators under forskolin, primary screen, cell-based, PC12, CRE-LacZ reporter, forskolin-stimulated (AID 1146); conditions: luminescence, 4.5 h, higher = more signal, called active from +8 up or from −8 down;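 note: PC12 cells with 6xCRE LacZ reporter stimulated by forskolin 10 µM; beta-galactosidase reporter signal reflecting CREB driven transcription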
[6] = molecular target: Streptavidin (Streptomyces avidinii) (UniProt P22629); test: streptavidin binders on small-molecule microarray, primary screen, artefact control for SMM compound annotation, biophysical, 635/667 nm fluorescence (AID 1147); conditions: streptavidin binding, higher = more signal;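 note: signal reflects streptavidin binding to arrayed compounds as a control protein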
Chain of Streptavidin (Streptomyces avidinii) (P22629 whole entry, looked up): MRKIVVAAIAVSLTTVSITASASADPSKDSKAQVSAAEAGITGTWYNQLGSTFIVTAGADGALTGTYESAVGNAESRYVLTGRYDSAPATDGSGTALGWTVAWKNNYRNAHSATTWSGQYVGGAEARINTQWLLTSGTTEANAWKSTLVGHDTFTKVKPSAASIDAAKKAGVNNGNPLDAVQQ

[7] = small-molecule binders of probe aInhba, primary screen, biochemical, small-molecule microarray, 635/667 nm fluorescence (AID 1148); conditions: higher = more signal;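 note: score merges 667nm spot fluorescence with signal-to-noise for antibody binding to printed compounds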
[8] = molecular target: Torsin-1A (Homo sapiens) (UniProt O14656); test: torsin A binders from cell lysate, primary screen, small-molecule microarray, wild-type, 635/667 nm (AID 1149); conditions: COS7 hTOR1A-WT lysate, 635 nm fluorescence, higher = more signal
Chain of Torsin-1A (Homo sapiens) (O14656 whole entry, looked up): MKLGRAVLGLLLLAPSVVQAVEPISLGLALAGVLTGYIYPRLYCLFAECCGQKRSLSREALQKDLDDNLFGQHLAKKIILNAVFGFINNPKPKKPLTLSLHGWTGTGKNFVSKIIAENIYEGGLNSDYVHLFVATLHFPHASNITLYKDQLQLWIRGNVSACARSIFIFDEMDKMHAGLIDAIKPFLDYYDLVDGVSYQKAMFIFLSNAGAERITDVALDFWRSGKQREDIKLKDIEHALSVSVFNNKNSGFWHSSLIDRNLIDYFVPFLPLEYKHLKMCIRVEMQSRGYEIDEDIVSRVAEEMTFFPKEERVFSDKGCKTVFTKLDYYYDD

[9] = molecular target: Torsin-1A (Homo sapiens) (UniProt O14656); test: small-molecule binders of mutant TOR1A in lysate, primary screen, cell lysate, small-molecule microarray, COS7 lysate, 635/667 nm fluorescence (AID 1150); conditions: COS7 hTOR1A mutant lysate, 635 nm fluorescence, higher = more signal;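 note: score pools 667 nm emission and signal to noise measuring lysate protein binding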
[10] = system: Sonic hedgehog protein (Shh); test: small-molecule binders of Shh protein, primary screen, biochemical, small-molecule microarray, 635/667 nm fluorescence (AID 1151); conditions: small-molecule microarray binding, 635 nm fluorescence; higher = more signal;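 note: Shh protein binding to compounds spotted on small-molecule microarray slides; score combines spot fluorescence intensity with signal-to-noise across triplicate slides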
[11] = E. coli DRC41 culture turbidity changes, primary screen, E. coli filamentation inducer project, strain DRC41, OD650, 48 h (AID 1152);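 note: E. coli MC1000 strain DRC41 lacking acrAB efflux pump and sulA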; conditions: E. coli DRC41 (acrAB sulA), higher = more signal, called active from +8 up or from −8 down
[12] = small-molecule binders of probe aLefty1, primary screen, biochemical, small-molecule microarray, 635/667 nm fluorescence (AID 1153); conditions: higher = more signal;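 note: score merges spot fluorescence with signal-to-noise ratio from the scanned slide images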
[13] = PSAC antagonists in infected red cells, primary screen, cell-based, P. falciparum Indochina, OD700, 1 h (AID 1154); conditions: P. falciparum Indochina infected RBC osmotic lysis, higher = more signal, called active from +8 up or from −8 down
[14] = PSAC antagonists in infected red cells, primary screen, cell-based, P. falciparum Indochina, OD700, 2 h (AID 1155);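 note: lysis reports solute entry through the parasite surface anion channel PSAC; channel blockers reduce lysis of infected cells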; conditions: P. falciparum Indochina infected erythrocytes, osmotic lysis OD700; higher = more signal, called active from +8 up or from −8 down
[15] = osmotic lysis modulators in infected erythrocytes, primary screen, PSAC antagonist project, cell-based, P. falciparum Indochina, OD700, 3 h (AID 1156); conditions: higher = more signal, called active from +8 up or from −8 down
[16] = PSAC antagonists in infected red cells, primary screen, cell-based, P. falciparum Indochina, OD700, 18 h (AID 1157); conditions: P. falciparum Indochina infected erythrocytes, osmotic lysis OD700, 18 h; higher = more signal, called active from +8 up or from −8 down
[17] = modulators of S6 phosphorylation in cells, primary screen, cell-based, A549, cytoblot, luminescence, serum-stimulated (AID 1158); conditions: A549 phospho-S6 cytoblot, 5 h, higher = more signal;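 note: serum-stimulated A549 lung adenocarcinoma cells; signal is phosphorylated S6 detected by cytoblot immunostaining with HRP secondary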
[18] = molecular target: NADPH oxidase 2 (Homo sapiens) (UniProt P04839); test: NOX2-dependent H2O2 signal modulators, primary screen, NOX inhibitor project, cell-based, HEK293-NOX2, PMA-stimulated, Amplex Red fluorescence (AID 1159); conditions: 45 min, higher = more signal, called active from +8 up or from −8 down; note: test concentration not given here
Chain of NADPH oxidase 2 (Homo sapiens) (P04839 whole entry, looked up): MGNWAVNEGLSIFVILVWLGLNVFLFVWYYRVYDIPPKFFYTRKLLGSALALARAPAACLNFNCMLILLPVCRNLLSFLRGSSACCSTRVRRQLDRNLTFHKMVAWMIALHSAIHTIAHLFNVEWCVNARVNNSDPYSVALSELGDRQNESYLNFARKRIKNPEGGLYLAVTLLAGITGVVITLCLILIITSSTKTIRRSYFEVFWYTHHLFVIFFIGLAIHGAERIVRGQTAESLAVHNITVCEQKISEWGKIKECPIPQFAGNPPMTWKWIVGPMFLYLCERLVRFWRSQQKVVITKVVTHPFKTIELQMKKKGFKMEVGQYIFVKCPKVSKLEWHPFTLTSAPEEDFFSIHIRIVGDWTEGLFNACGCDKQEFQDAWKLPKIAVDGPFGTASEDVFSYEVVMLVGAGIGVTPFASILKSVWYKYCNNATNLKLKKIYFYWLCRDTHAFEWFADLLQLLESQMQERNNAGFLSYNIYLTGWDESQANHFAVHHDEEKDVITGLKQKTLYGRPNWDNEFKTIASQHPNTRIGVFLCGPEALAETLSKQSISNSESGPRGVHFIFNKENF

[19] = molecular target: NADPH oxidase 4 (Homo sapiens) (UniProt Q9NPH5); test: NOX4-dependent H2O2 signal modulators, primary screen, NOX inhibitor project, cell-based, HEK293-NOX4, tetracycline-induced, Amplex Red fluorescence (AID 1160); conditions: 45 min, higher = more signal, called active from +8 up or from −8 down
Chain of NADPH oxidase 4 (Homo sapiens) (Q9NPH5 whole entry, looked up): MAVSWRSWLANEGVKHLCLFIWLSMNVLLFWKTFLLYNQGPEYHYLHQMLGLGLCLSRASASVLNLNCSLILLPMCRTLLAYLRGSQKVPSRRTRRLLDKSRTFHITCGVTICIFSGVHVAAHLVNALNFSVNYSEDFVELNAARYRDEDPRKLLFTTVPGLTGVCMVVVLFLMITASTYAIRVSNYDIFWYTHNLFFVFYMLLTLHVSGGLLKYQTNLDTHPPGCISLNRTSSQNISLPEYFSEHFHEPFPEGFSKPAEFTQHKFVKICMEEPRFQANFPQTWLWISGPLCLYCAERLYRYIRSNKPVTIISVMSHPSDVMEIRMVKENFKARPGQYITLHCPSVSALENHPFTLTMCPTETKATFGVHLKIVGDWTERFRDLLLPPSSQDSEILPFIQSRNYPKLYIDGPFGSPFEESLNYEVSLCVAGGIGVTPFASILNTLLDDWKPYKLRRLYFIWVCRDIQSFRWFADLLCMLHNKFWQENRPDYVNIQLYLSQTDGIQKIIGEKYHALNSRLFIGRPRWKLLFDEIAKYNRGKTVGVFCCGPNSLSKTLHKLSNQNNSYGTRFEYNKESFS

[20] = molecular target: NADPH oxidase 5 (Homo sapiens) (UniProt Q96PH1); test: NOX5-dependent H2O2 signal modulators, primary screen, NOX inhibitor project, cell-based, HEK293-NOX5, Amplex Red fluorescence (AID 1161); conditions: HEK293-NOX5, ionomycin, 45 min, higher = more signal
Chain of NADPH oxidase 5 (Homo sapiens) (Q96PH1 whole entry, looked up): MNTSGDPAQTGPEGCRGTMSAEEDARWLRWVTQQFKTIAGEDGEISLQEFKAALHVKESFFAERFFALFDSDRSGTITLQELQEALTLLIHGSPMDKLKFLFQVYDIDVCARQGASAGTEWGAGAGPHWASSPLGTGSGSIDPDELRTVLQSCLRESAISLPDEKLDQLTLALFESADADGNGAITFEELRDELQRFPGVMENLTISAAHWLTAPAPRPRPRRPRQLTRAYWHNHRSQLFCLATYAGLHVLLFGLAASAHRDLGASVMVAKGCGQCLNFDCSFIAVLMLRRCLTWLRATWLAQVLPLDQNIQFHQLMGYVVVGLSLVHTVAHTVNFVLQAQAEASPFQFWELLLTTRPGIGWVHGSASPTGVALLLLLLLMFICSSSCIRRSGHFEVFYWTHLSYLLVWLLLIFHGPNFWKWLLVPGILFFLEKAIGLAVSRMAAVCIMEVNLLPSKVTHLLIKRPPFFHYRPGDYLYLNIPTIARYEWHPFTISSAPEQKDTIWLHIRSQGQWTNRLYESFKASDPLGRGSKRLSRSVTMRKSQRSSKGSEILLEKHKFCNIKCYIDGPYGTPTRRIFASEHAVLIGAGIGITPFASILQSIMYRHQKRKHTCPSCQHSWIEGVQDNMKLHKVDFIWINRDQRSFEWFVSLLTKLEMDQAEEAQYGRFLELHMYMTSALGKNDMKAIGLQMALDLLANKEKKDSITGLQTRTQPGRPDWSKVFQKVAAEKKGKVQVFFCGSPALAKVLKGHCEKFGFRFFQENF

SMILES	composite z-score [1]	z-score [2]	z-score [3]	z-score [4]	z-score [5]	composite z-score [6]	composite z-score [7]	composite z-score [8]	composite z-score [9]	composite z-score [10]	z-score [11]	composite z-score [12]	z-score [13]	z-score [14]	z-score [15]	z-score [16]	z-score [17]	z-score [18]	z-score [19]	z-score [20]
COC(=O)[C@H](C)NC(=O)CCC1CC(OC(=O)NCCc2ccc(F)cc2)CC2(CCCC(COC(=O)NCCCN3CCCC3=O)O2)O1 (stereo not given in full)	0.29	-0.959 (inactive)	0.0154 (inactive)	-0.704 (inactive)	0.597 (inactive)	0.953	0.117	0.273	0.268	1.07	-0.184 (inactive)	-0.294	-0.798 (inactive)	-0.744 (inactive)	1.05 (inactive)	0.298 (inactive)	0.244	1.32 (inactive)	0.113 (inactive)	-0.0138
C=C[C@@H](C)[C@H](O)c1ccc(O)c2ccccc12	-0.419 and -0.647	-2.11 (inactive) and 0.366 (inactive)	-0.14 (inactive) and -0.671 (inactive)	0.441 (inactive) and -0.272 (inactive)	-0.349 (inactive) and 0.556 (inactive)	-0.984 and -0.766	-0.224 and -0.233	-0.595 and -0.309	-0.518 and -0.45	1.96 and 0.17	0.687 (inactive) and 0.0364 (inactive)	-0.313 and -0.104	1.57 (inactive) and 1.31 (inactive)	0.651 (inactive) and 0.739 (inactive)	-0.198 (inactive) and -0.13 (inactive)	0.795 (inactive) and 0.599 (inactive)	0.166 and 0.217	-4.9 (inactive) and -4.75 (inactive)	-0.696 (inactive) and -0.723 (inactive)	1.07 and 1.48
Cc1cc2c(nc1C)CCCN2CC(C)ON=C[C@@H](C)[C@H](OCc1ccccc1)C(C)C (stereo not given in full)	-0.0264	0.615 (inactive)	0.461 (inactive)	0.248 (inactive)	0.317 (inactive)	-0.254	-0.016	-0.209	0.22	0.513	-0.434 (inactive)	-0.0984	0.376 (inactive)	-0.0677 (inactive)	-0.108 (inactive)	0.294 (inactive)	-0.775	0.231 (inactive)	-0.217 (inactive)	0.00713
C=C[C@@H](C)[C@@H](O)c1ccc(O)c2ccccc12	0.0168 and -0.729	0.61 (inactive) and -1.13 (inactive)	-0.647 (inactive) and -0.589 (inactive)	2.68 (inactive) and -0.3 (inactive)	3.22 (inactive) and 5.31 (inactive)	-1.28 and -0.645	-0.304 and -0.278	-1.2 and -1.52	-1.14 and -0.798	-0.103 and 0.297	-0.433 (inactive) and 0.891 (inactive)	-0.194 and -0.0851	0.837 (inactive) and 2.36 (inactive)	-0.0805 (inactive) and 0.389 (inactive)	-0.718 (inactive) and 0.0336 (inactive)	0.205 (inactive) and 1.19 (inactive)	-0.565 and 0.273	-5.58 (inactive) and -5.73 (inactive)	-0.616 (inactive) and -1.33 (inactive)	1.95 and 1.31
C=CCN(C(=O)C1N(CCCCCCO)C(=O)C2C(C(=O)O)C3C=CC21O3)c1ccc(OC)cc1 (stereo not given)	1.04 and -0.561	0.191 (inactive) and 0.252 (inactive)	1.51 (inactive)	0.0564 (inactive) and 0.724 (inactive)	-0.933 (inactive) and -0.173 (inactive)	-0.825 and -0.728	-0.0791 and -0.0279	-3.03 and -2.03	-1.75 and -1.28	-1.27 and -1.42	2.17 (inactive) and 0.932 (inactive)	0.153 and 0.659	0.12 (inactive) and -0.718 (inactive)	-1.31 (inactive) and 0.0039 (inactive)	-0.398 (inactive) and -0.196 (inactive)	-1.43 (inactive) and -0.157 (inactive)	0.441 and -0.173	0.846 (inactive) and 0.381 (inactive)	-0.0568 (inactive) and -0.682 (inactive)	1.3 and 0.105
